Assay outcomes as filed in PubChem BioAssay.
KB-V1 cytotox: KB-V1 MDR subline cytotoxicity; KB-V1 MDR cells viability, CellTiter-Glo, 72 h; Potency, µM (titrated, usually from 46.1 µM), hits mostly cytotoxic; 3.4% of 400,000 active; AID 1347076; note: nearly all actives have a fitted effect of over 60% in size
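Potencies derive from concentration-effect curves fitted to normalized luminescence (CellTiter-Glo) of KB-V1 cells treated for 72 h at 37 degrees C in phenol-red-free DMEM containing 10% FBS.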
KB-3-1 tox: kills parental KB-3-1 adenocarcinoma cells. KB-3-1 viability, CellTiter-Glo ATP luminescence, 72 h. Potency, µM (highest dose often 46.1 µM), hits mostly cytotoxic. 1.4% of 400,000 active. AID 1347075; note: nearly all actives have a fitted effect of over 60% in size
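Parental KB-3-1 viability, qHTS format: 72 h compound exposure, 37 °C; CellTiter-Glo; media-only wells and DMSO plates as controls; concentration-effect fits on corrected data.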
HT1080NT lethal: kills 2HG-producing HT-1080-NT fibrosarcoma cells | AID 686970 | HT-1080-NT fibrosarcoma viability, CellTiter-Glo ATP luminescence, 48 h | Potency, µM (doses to about 46.1 µM), most hits filed as cytotoxic | 1.6% of 360,000 active;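 note: NT is the 2HG producing partner of a matched IDH1 knockdown line; nearly all actives have a fitted effect of over 55% in size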
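Viability of the 2HG-overproducing fibrosarcoma line after 48 hours of compound exposure at 37 degrees C was determined by luminescence with CellTiter-Glo, and concentration-effect curves were then fitted and categorized.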
IL1B secr inh: inhibitors of inflammasome signaling (IL-1 beta secretion) | THP-1 LPS/ATP IL-1B secretion, AlphaLISA, 16 h; active compounds read low | AID 743279 | 4.7% of 360,000 active | activity change, % at 57.5 µM; in the data active = activity change below about -50%; inconclusive = mostly about -30% to -49%
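THP-1 cells pretreated 1 hr with compounds (up to 57.5 uM final), then stimulated with LPS (250 ng/mL final) plus ATP (1.25 mM final); secreted IL-1B measured by AlphaLISA after 16 hr, decreased signal indicating inhibition.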
HT1080 IDH1KD tx: HT-1080 IDH1 knockdown cell toxicity (counter line) | HT-1080 IDH1 knockdown viability, ATP luminescence, 48 h | Potency, µM (titrated, usually from 46.1 µM), hits mostly cytotoxic | 2% of 360,000 active
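Knockdown cells (IDH1KD HT-1080) received compounds 2 h after plating at 750 cells/well and were kept 48 h at 37 °C in 5% FBS RPMI. A CellTiter-Glo luminescence read gave % activity for curve fitting.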
Each line names hits and unclear results; the compound was inactive in the other large screens. Hits are enriched below; roughly 8.8% of the tested compounds scored in any of these assays. Unless noted, calls come from the whole dose curve; as a rule, active = well fitted curve in the direction sought with a large enough effect; inconclusive = small, poorly fitted or top-dose-only effect, or another doubt; inactive = no such curve, though single readings can be large; an effect the other way counts as inactive or inconclusive.

O=C(Cn1nc(CNc2ccc(Br)cc2)[n+]2c1CCCCC2)c1ccc([N+](=O)[O-])cc1	KB-3-1 tox 13µM, HT1080NT lethal inconclusive, IL1B secr inh -61, HT1080 IDH1KD tx inconclusive
COc1ccc2[nH]c(=O)c(CN(Cc3cccs3)C(=S)Nc3cccc(C)c3)cc2c1	KB-V1 cytotox inconclusive
Oc1ccc(Br)cc1-c1ccn[nH]1	none
CCOC(=O)C1=CN(Cc2ccco2)S(=O)(=O)NC1c1ccc(C(F)(F)F)cc1 (stereo not drawn)	none
CCCn1c2ccc(C)cc2c2nnc(SCCN3CCCCC3)nc21	IL1B secr inh -66, HT1080 IDH1KD tx inconclusive
O=[N+]([O-])c1ccc(Oc2ccc(OCc3ccccc3)cc2)nc1	IL1B secr inh -80.4
Cc1ccnc2ccc(N)cc12	none (no result: HT1080NT lethal, IL1B secr inh, HT1080 IDH1KD tx)
Cc1c(C(=O)N/N=C/C(C)C)[nH]c2c([N+](=O)[O-])cccc12	KB-V1 cytotox inconclusive, KB-3-1 tox inconclusive, HT1080NT lethal inconclusive, HT1080 IDH1KD tx 2.59µM
Cc1cccc2cc(CN(CC3CCCO3)C(=S)Nc3ccccc3)c(=O)[nH]c12 (stereo not drawn)	KB-V1 cytotox 3.7µM
O=C(Cc1ccccc1)NC(c1ccco1)c1cc(Cl)c2cccnc2c1O (stereo not drawn)	none (no result: HT1080NT lethal, IL1B secr inh, HT1080 IDH1KD tx)
O=C(Nc1cccc(F)c1)c1ccc(S(=O)(=O)NCC2CCCO2)cc1 (stereo not drawn)	KB-V1 cytotox 16µM
CCOc1ccccc1NC(=O)Cn1ccn(Cc2ccc(C)cc2)c(=O)c1=O	none (no result: HT1080NT lethal, IL1B secr inh, HT1080 IDH1KD tx)
CCCn1nnnc1NCc1ccc(C(C)C)cc1	none
CC(C)N1CCCC(C)(C(=O)Nc2nccc3ccccc23)C1 (stereo not drawn)	none
CCCC(c1c(C)n(C)n(-c2ccccc2)c1=O)c1c(C)n(C)n(-c2ccccc2)c1=O	KB-V1 cytotox inconclusive, KB-3-1 tox 21µM, HT1080 IDH1KD tx inconclusive
CC(=O)C1=C(C)NC(SCc2ccc(C#N)cc2)=C(C#N)C1c1ccco1 (stereo not drawn)	KB-V1 cytotox inconclusive
Cc1ccc2nc(-c3cccc(Cl)c3)c(Cc3ccccc3)n2c1	KB-V1 cytotox 21µM
CSc1nc(N2CCOCC2)c2c(c1C#N)CC(C)(C)OC2	KB-V1 cytotox 9.2µM, KB-3-1 tox inconclusive
C[C@H](CO)N1C[C@H](C)[C@@H](CN(C)C(=O)C2CCOCC2)Oc2ncc(Br)cc2C1=O	none
CC1CCN(S(=O)(=O)c2ccc3nc(N4CCN(c5ccccc5F)CC4)ccc3c2)CC1	none (no result: HT1080NT lethal, IL1B secr inh, HT1080 IDH1KD tx)
COC(=O)c1cc(C)sc1NC(=O)CSc1ncccn1	none
CCOC(=O)/C(=C/C=C1\Sc2ccccc2N1CC)C(C)=O	IL1B secr inh -69.3
Cc1cc(C)cc(NC(=O)CN2CCc3cc4c(cc3C2C)OCCCO4)c1 (stereo not drawn)	none
c1ccc(C(Cc2nc(-c3ccncc3)no2)c2ccccc2)cc1	KB-3-1 tox 12µM
COc1ccc(/C=C/C(=O)NC2CCN(Cc3ccccc3)CC2)cc1OC	none
O=C(c1cc(-c2ccccc2)n[nH]1)N1CCc2c([nH]c3ccccc23)C1c1ccccn1 (stereo not drawn)	KB-3-1 tox inconclusive, HT1080NT lethal inconclusive, IL1B secr inh -65, HT1080 IDH1KD tx inconclusive
CCOc1ccc2nc(Cl)c(C3CC(c4ccco4)=NN3S(C)(=O)=O)cc2c1 (stereo not drawn)	KB-V1 cytotox inconclusive
Cc1cc(C)nc(NC(=O)c2ccc(COc3ccccc3Cl)cc2)c1	KB-3-1 tox inconclusive, IL1B secr inh -62, HT1080 IDH1KD tx inconclusive
COc1cc(C2(C)SCCCS2)cc(OC)c1OC	HT1080 IDH1KD tx inconclusive
O=C(O)/C=C/C(=O)NCc1cn(-c2ccccc2)nc1-c1cccc(Br)c1	IL1B secr inh -57.8
COc1ccc(NC(=O)NCC(C)CSc2ccc(C)cc2)c(OC)c1 (stereo not drawn)	none
CCOC(=O)C1=C(NC(=S)NC(=O)c2ccccc2)c2ccccc2CC1C(C)C (stereo not drawn)	KB-V1 cytotox inconclusive, KB-3-1 tox inconclusive, HT1080NT lethal inconclusive, HT1080 IDH1KD tx inconclusive
